Assay results published in PubChem BioAssay AID1159580 (chemical genetic matrix, 2015).
Hit rate of the full screen: of about 5,500 compounds, about 2,000 (36%) were called active. Inconclusive results (about 18%) are left out. Cut-off read from the data, not from the text of the source: active = normalized growth mostly below about 0.91 (no sharp cut-off); inconclusive = no clear call, values can overlap the other calls; inactive = mostly above about 0.92. This is one part of the list.

Assay: chemical genetic growth profiling, strain panel (AID 1159580);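 note: tested at 20 µM; growth read once vehicle control cultures reached saturation at 30 °C; 1 = growth at the plate median or of vehicle wells; lower values mean less growth of the strain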
Conditions: growth OD

Measured: normalized growth

C=C(C)[C@H]1CC=C(C(=O)O)CC1
active: S. cerevisiae deletion strains, locus YKL068W, stronger effect = lower value 0.858 | S. cerevisiae deletion strains, locus YKL085W, strain MDH1 (second series), stronger effect = lower value 0.84 | S. cerevisiae deletion strains, locus YKL085W, strain MDH1, stronger effect = lower value 0.84 | S. cerevisiae deletion strains, locus YKR001C, strain vps1, stronger effect = lower value 0.858 | S. cerevisiae deletion strains, locus YLR113W, strain HOG1, stronger effect = lower value 0.658 | S. cerevisiae deletion strains, locus YNL183C, strain NPR1, stronger effect = lower value 0.743 | S. cerevisiae deletion strains, locus YNL248C, strain rpa49, stronger effect = lower value 0.803 | S. cerevisiae deletion strains, locus YNL250W, strain rad50, stronger effect = lower value 0.852 | S. cerevisiae deletion strains, locus YNL271C, strain bni1, stronger effect = lower value 0.876 | S. cerevisiae deletion strains, locus YNL298W, strain CLA4, stronger effect = lower value 0.814 | S. cerevisiae deletion strains, locus YOR184W, strain ser1, stronger effect = lower value 0.862 | S. cerevisiae deletion strains, locus YOR231W, strain MKK1, stronger effect = lower value 0.761 | S. cerevisiae deletion strains, locus YPL256C, strain CLN2, stronger effect = lower value 0.71 | S. cerevisiae deletion strains, locus YPR141C, strain kar3, stronger effect = lower value 0.751 | S. cerevisiae deletion strains, locus YPR163C, strain tif3, stronger effect = lower value 0.911
inactive: S. cerevisiae deletion strains, locus YKL160W, strain elf1, stronger effect = lower value 0.969 | S. cerevisiae deletion strains, locus YKL190W, strain CNB1, stronger effect = lower value 1.01 | S. cerevisiae deletion strains, locus YKR026C, strain gcn3, stronger effect = lower value 0.98 | S. cerevisiae deletion strains, locus YKR091W, strain srl3, stronger effect = lower value 0.995 | S. cerevisiae deletion strains, locus YLL001W, strain dnm1, stronger effect = lower value 0.944 | S. cerevisiae deletion strains, locus YLL026W, stronger effect = lower value 0.97 | S. cerevisiae deletion strains, locus YLL041C, strain sdh2, stronger effect = lower value 0.998 | S. cerevisiae deletion strains, locus YLR027C, strain aat2, stronger effect = lower value 0.933 | S. cerevisiae deletion strains, locus YLR039C, strain RIC1, stronger effect = lower value 0.971 | S. cerevisiae deletion strains, locus YLR058C, strain SHM2, stronger effect = lower value 0.996 | S. cerevisiae deletion strains, locus YLR102C, strain apc9, stronger effect = lower value 0.966 | S. cerevisiae deletion strains, locus YLR221C, strain rsa3, stronger effect = lower value 0.907 | S. cerevisiae deletion strains, locus YLR258W, strain gsy2, stronger effect = lower value 0.982 | S. cerevisiae deletion strains, locus YLR262C, strain YPT6 (second series), stronger effect = lower value 0.979 | S. cerevisiae deletion strains, locus YLR262C, strain YPT6, stronger effect = lower value 0.977 | S. cerevisiae deletion strains, locus YLR268W, strain sec22, stronger effect = lower value 0.948 | S. cerevisiae deletion strains, locus YLR320W, strain mms22, stronger effect = lower value 0.962 | S. cerevisiae deletion strains, locus YLR330W, strain CHS5, stronger effect = lower value 0.99 | S. cerevisiae deletion strains, locus YLR342W, strain FKS1 (second series), stronger effect = lower value 0.852 | S. cerevisiae deletion strains, locus YLR342W, strain FKS1, stronger effect = lower value 0.976 | S. cerevisiae deletion strains, locus YLR357W, strain rsc2, stronger effect = lower value 0.932 | S. cerevisiae deletion strains, locus YLR370C, strain arc18, stronger effect = lower value 0.989 | S. cerevisiae deletion strains, locus YLR371W, strain rom2, stronger effect = lower value 0.949 | S. cerevisiae deletion strains, locus YLR384C, strain iki3, stronger effect = lower value 0.986 | S. cerevisiae deletion strains, locus YLR418C, strain cdc73, stronger effect = lower value 0.982 | S. cerevisiae deletion strains, locus YML016C, strain PPZ1, stronger effect = lower value 1.02 | S. cerevisiae deletion strains, locus YML032C, strain rad52, stronger effect = lower value 0.919 | S. cerevisiae deletion strains, locus YML120C, strain ndi1, stronger effect = lower value 0.986 | S. cerevisiae deletion strains, locus YML124C, strain tub3, stronger effect = lower value 0.964 | S. cerevisiae deletion strains, locus YMR058W, strain fet3, stronger effect = lower value 0.96 | S. cerevisiae deletion strains, locus YMR078C, strain ctf18, stronger effect = lower value 0.956 | S. cerevisiae deletion strains, locus YMR125W, strain sto1, stronger effect = lower value 1.03 | S. cerevisiae deletion strains, locus YMR129W, stronger effect = lower value 0.991 | S. cerevisiae deletion strains, locus YMR205C, strain PFK2, stronger effect = lower value 1.02 | S. cerevisiae deletion strains, locus YMR223W, strain ubp8, stronger effect = lower value 0.917 | S. cerevisiae deletion strains, locus YMR231W, strain pep5, stronger effect = lower value 0.988 | S. cerevisiae deletion strains, locus YMR263W, strain SAP30, stronger effect = lower value 0.952 | S. cerevisiae deletion strains, locus YMR307W, strain GAS1, stronger effect = lower value 0.821 | S. cerevisiae deletion strains, locus YNL067W, strain RPL9B, stronger effect = lower value 0.908 | S. cerevisiae deletion strains, locus YNL071W, strain lat1, stronger effect = lower value 0.991 | S. cerevisiae deletion strains, locus YNL128W, strain TEP1, stronger effect = lower value 0.996 | S. cerevisiae deletion strains, locus YNL153C, strain GIM3, stronger effect = lower value 0.924 | S. cerevisiae deletion strains, locus YNL209W, strain ssb2, stronger effect = lower value 0.992 | S. cerevisiae deletion strains, locus YNL233W, strain BNI4, stronger effect = lower value 0.955 | S. cerevisiae deletion strains, locus YNL307C, strain MCK1, stronger effect = lower value 0.912 | S. cerevisiae deletion strains, locus YNL322C, strain KRE1 (second series), stronger effect = lower value 0.912 | S. cerevisiae deletion strains, locus YNL322C, strain KRE1, stronger effect = lower value 1 | S. cerevisiae deletion strains, locus YNR049C, strain mso1, stronger effect = lower value 0.971 | S. cerevisiae deletion strains, locus YNR052C, strain pop2, stronger effect = lower value 0.921 | S. cerevisiae deletion strains, locus YOL006C, strain TOP1, stronger effect = lower value 0.97 | S. cerevisiae deletion strains, locus YOL012C, strain htz1 1.09 | S. cerevisiae deletion strains, locus YOL147C, strain pex11, stronger effect = lower value 0.976 | S. cerevisiae deletion strains, locus YOR001W, strain rrp6, stronger effect = lower value 0.894 | S. cerevisiae deletion strains, locus YOR061W, strain CKA2, stronger effect = lower value 0.971 | S. cerevisiae deletion strains, locus YOR069W, strain VPS5, stronger effect = lower value 1 | S. cerevisiae deletion strains, locus YOR070C, strain gyp1, stronger effect = lower value 0.963 | S. cerevisiae deletion strains, locus YOR080W, strain dia2, stronger effect = lower value 0.971 | S. cerevisiae deletion strains, locus YOR083W, strain WHI5, stronger effect = lower value 0.934 | S. cerevisiae deletion strains, locus YOR106W, strain vam3, stronger effect = lower value 0.967 | S. cerevisiae deletion strains, locus YOR136W, strain idh2, stronger effect = lower value 0.966 | S. cerevisiae deletion strains, locus YOR144C, strain elg1, stronger effect = lower value 0.946 | S. cerevisiae deletion strains, locus YOR265W, strain rbl2, stronger effect = lower value 1.01 | S. cerevisiae deletion strains, locus YOR270C, strain vph1, stronger effect = lower value 0.959 | S. cerevisiae deletion strains, locus YOR290C, strain snf2, stronger effect = lower value 0.95 | S. cerevisiae deletion strains, locus YOR316C, strain cot1, stronger effect = lower value 0.978 | S. cerevisiae deletion strains, locus YPL051W, strain arl3, stronger effect = lower value 0.964 | S. cerevisiae deletion strains, locus YPL078C, strain atp4, stronger effect = lower value 0.959 | S. cerevisiae deletion strains, locus YPL106C, strain sse1, stronger effect = lower value 0.967 | S. cerevisiae deletion strains, locus YPL240C, strain hsp82, stronger effect = lower value 0.989 | S. cerevisiae deletion strains, locus YPL241C, strain CIN2, stronger effect = lower value 1.01 | S. cerevisiae deletion strains, locus YPR119W, strain clb2, stronger effect = lower value 0.981 | S. cerevisiae deletion strains, locus YPR167C, strain met16, stronger effect = lower value 0.929 | S. cerevisiae deletion strains, strain wtn01, stronger effect = lower value 0.904 | S. cerevisiae strains, strain wild type, stronger effect = lower value 0.999
